In PubChem BioAssay (Tox21):
Where “and” joins values, the source holds several entries; their conditions need not be identical. Identical values can stand only once. Records with an inconclusive call do not appear. Values without a mark were called inactive. Calls of active or inactive are those of the source. Calls come from the whole dose curve; as a rule, active = well fitted inhibition curve with a large enough effect in the repeat runs; inconclusive = weak or mixed curves; inactive = flat fitted curve, though single readings scatter.

The compounds below were run against Voltage-gated inwardly rectifying potassium channel KCNH2 (Homo sapiens) (UniProt Q12809) (assay: Human Ether-a-go-go-Related Gene (hERG) channel small molecule antagonists: fluorescence cell-based qHTS assay (AID 1671200; note: nearly all actives have a fitted effect of over 50% in size)). Settings: hERG-U2OS cells, FluxOR thallium flux fluorescence; series mostly up to 76.8 µM; activity change, negative = inhibition: at the top concentration.
Sequence of Voltage-gated inwardly rectifying potassium channel KCNH2 (Homo sapiens) (Q12809 whole entry, looked up): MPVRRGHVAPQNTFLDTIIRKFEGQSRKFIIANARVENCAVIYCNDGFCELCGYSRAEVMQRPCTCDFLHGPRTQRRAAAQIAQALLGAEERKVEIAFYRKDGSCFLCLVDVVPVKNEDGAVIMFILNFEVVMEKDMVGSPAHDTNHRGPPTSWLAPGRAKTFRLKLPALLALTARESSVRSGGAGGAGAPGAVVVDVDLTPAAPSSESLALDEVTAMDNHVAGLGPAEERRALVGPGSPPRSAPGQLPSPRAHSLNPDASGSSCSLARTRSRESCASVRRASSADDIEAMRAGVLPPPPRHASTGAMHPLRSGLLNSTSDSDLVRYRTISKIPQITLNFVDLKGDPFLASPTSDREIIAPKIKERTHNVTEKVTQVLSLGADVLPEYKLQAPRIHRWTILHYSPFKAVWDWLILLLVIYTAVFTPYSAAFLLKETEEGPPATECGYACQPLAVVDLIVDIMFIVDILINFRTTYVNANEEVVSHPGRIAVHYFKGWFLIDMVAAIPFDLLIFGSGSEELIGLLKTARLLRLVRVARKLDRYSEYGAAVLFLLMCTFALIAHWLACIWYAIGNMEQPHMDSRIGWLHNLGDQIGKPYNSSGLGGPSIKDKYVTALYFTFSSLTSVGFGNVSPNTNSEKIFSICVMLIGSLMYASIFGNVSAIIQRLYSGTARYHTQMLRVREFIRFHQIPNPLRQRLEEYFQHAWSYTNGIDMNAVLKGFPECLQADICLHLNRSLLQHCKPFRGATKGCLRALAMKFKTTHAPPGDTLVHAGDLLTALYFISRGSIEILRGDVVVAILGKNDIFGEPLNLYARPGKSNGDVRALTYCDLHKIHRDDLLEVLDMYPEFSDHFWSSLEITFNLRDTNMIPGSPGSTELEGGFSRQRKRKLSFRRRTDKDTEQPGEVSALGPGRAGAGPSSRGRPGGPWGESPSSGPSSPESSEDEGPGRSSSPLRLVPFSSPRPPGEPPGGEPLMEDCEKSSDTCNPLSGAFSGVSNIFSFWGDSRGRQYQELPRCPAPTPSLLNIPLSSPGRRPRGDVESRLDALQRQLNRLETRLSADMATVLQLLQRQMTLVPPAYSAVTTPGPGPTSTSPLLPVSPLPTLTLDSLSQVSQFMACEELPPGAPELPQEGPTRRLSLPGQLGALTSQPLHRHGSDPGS
Description: National Center for Advancing Translational Sciences [NCATS]
U.S. Environmental Protection Agency [EPA]
National Institutes of Environmental Health Sciences [NIEHS]
National Toxicology Program [NTP]
U.S. Food and Drug Administration [FDA]
Mutations in the hERG channel cause Long QT (LQT) syndrome. LQT syndrome is a cardiac disorder which can cause ventricle arrhythmia and sudden death. Additionally, compounds which block the hERG channel can cause acquired LQT syndrome. Several FDA approved drugs have been removed from the market due to their hERG blocking activity. A cell-based hERG channel inhibition assay can be used to screen chemical compounds that inhibit hERG channel. This assay measures hERG channel activity using thallium ions as surrogate ions to measure potassium into the cells.
Tox21 Assay Protocol Summary:
hERG-U2OS cells were resuspended in culture medium and dispensed into 1536-well, black wall/clear-bottom plates at 1000cells/well/3uL using a Multidrop Combi dispenser (Thermo Fisher, Waltham, MA). After plates were incubated at 37 C overnight, 3 uL of Loading Buffer provided by FluxOR II Potassium Ion Channel Assay kit (Thermo, Carlsbad, CA) was added to each well. The assay plates were then incubated at room temperature in the dark for 1h. […] After the assay plates were incubated at room temperature for 10 min, 1 uL of Stimulus Buffer provided by FluxOR II Potassium Ion Channel Assay kit was added into each well and fluorescence intensity (480nm excitation/540nm emission) was continuously measured for 2 min at 1 second intervals using a Functional Drug Screening System (FDSS) 7000EX kinetic plate reader (Hamamatsu, Japan).
% is set by controls: 0 for no effect and ±100 for the full control effect; potency is the fitted concentration of half-maximal effect.

SMILES	activity change, negative = inhibition	Potency
Cc1ccc2ccc3cccc4ccc1c2c34	-6.06%	–
O=C1C=CC(=O)N1c1ccccc1	–	49 µM (active)
NCCCCCCNCCCCCCN	-2.7%	–
CC(=O)Nc1ccc(O)cc1	–	inactive
CCCC(CC)CCCCCCCN (stereo not given)	–	28.2 µM (active)
CN1CN(C)CN(C)C1	8.26%	–
O=S(O)O	4.11% [at 15.8 µM]	–
CC[N+](CC)(CC)Cc1ccccc1	-3.6%	–
C=CC(=C)CCC=C(C)C	0.496%	–
COc1cccc(O)c1	5.3%	–
c1cc[nH]c1	4.01%	–
c1ccc(Nc2cccc3ccccc23)cc1	–	35.1 µM (active) and 17.4 µM (active)
O=C1NCN(c2ccccc2)C12CCN(CCCC(c1ccc(F)cc1)c1ccc(F)cc1)CC2	–	0.19 µM (active)
C=C(C)C(=O)OCCC[Si](Cl)(Cl)Cl	-3.87%	–
CCc1c(C(=O)O)c(=O)cnn1-c1ccc(Cl)cc1	6.52%	–
O=C(O)CCCCCCC(=O)O	-0.0622%	–
c1cc2c3c(c1)ccc1cccc(c13)C2	34.3%	–
CN(C)CCCN1c2ccccc2Sc2ccc(C(F)(F)F)cc21	–	2.68 µM (active)
CC(C)(c1cc(Br)c(O)c(Br)c1)c1cc(Br)c(O)c(Br)c1	–	inactive
O=C(O)CC(=O)O	2.31%	–

SMILES	activity change, negative = inhibition	Potency
O=C=NCc1cccc(CN=C=O)c1	0.993% [at 15.8 µM]	–
O=S(=O)(O)c1cc(S(=O)(=O)O)c2ccc3c(S(=O)(=O)O)cc(S(=O)(=O)O)c4ccc1c2c43	2.85% [at 15.8 µM]	–
CCCCN(C)C	4.29%	–
CCN(CC)c1ccc(N)cc1	–	25.2 µM (active)
CCCCCCCC/C=C\CCCCCCCC(=O)N(C)CC(=O)O	2.47%	–
CCCCCCCCCCCCN(CCO)CCO	–	7.73 µM (active)
C[Si](C)(C)Cl	0.778%	–
c1ccc2c(c1)CCC2	0.56%	–
COC(=O)C1=C(C)NC(C)=C(C(=O)OCCCN2CCC(c3ccccc3)(c3ccccc3)CC2)C1c1cccc([N+](=O)[O-])c1 (stereo not given)	–	1.51 µM (active)
NC(=O)c1nc(-c2cccc(-c3cc(F)ccc3OCC(F)(F)C(F)(F)F)c2)n[nH]1	–	43.6 µM (active)
Cc1cncc(C)c1	5.72%	–
CCCC(C)CCC(C)=O (stereo not given)	0.771%	–
CC(C)c1ccccc1N	0.797%	–
Oc1c(Br)cc(Br)c2cccnc12	5.8% [at 35.3 µM]	–
CC(=O)OC(OC(C)=O)c1ccc([N+](=O)[O-])o1	20.7%	–
CCC(C)c1cc([N+](=O)[O-])cc([N+](=O)[O-])c1OC(=O)OC(C)C (stereo not given)	-26.7%	–
CC(=O)c1ccccc1N	7.77%	–
CC1=CCC(=O)O1	2.78%	–
CCC1(c2cnc[nH]2)Cc2ccccc2C1	0.616% [at 35.3 µM]	–
CCC(=O)CC(C)CC (stereo not given)	2.31% [at 0.29 µM]	–
